For 40 compounds, Potency results are on record in PubChem BioAssay AID1347156 (National Center for Advancing Translational Sciences (NCATS), 2019).

Records with an inconclusive call do not appear. Calls of active or inactive are those of the source. Calls come from the whole dose curve; as a rule, active = well fitted cell-killing curve with a large enough effect; inconclusive = small, poorly fitted or top-dose-only effect; inactive = flat fitted curve, though single readings scatter.
Potency is the fitted concentration of half-maximal effect.

The experiment in a line: DAPI mCherry counterscreen qHTS for Zika virus inhibitors. Note: nearly all actives have a fitted effect of over 55% in size. The following applies: Vero cells, DAPI nuclear count cytotoxicity, imaging 48-72 h, infected with Zika reporter virus, MOI 1; series mostly up to 32.6 µM. The text has this: Assay Submitters (PI): Avindra Nath, Ph.D., National Institute of Neurological Disorders and Stroke (NINDS), Bethesda, MD Radhakrishnan Padmanabhan, Ph.D., Georgetown University (GU), Washington D.C. Zika Virus causes congenital defects, including microcephaly and is associated with Guillain-Barre syndrome, eningoencephalitis and myelitis in infected adult. […] Using a target-based approach, we hope to establish a screening paradigm to uncover novel, cell-active NS2B-NS3 protease (Zika Virus) specific inhibitors from NCATS' collection of small molecules using qHTS. […] Four assay panel was created to identify potential Zika Virus inhibitors. Namely, (1) GU unlinked NS2B-NS3 AMC tagged protease qHTS, (2) GU unlinked NS2B-NS3 Rhodamine tagged protease qHTS, (3) NINDS linked NS2B-NS3 AMC tagged protease qHTS, (4) NINDS linked NS2B-NS3 Rhodamine tagged protease qHTS. Active compounds were re-acquired and re-screened to confirm inhibition. Inhibitors were further screened against various confirmatory and counterscreens in dose response format. […] A DAPI (mCherry counterscreen) which determine Vero cell cytotoxicity was used to exclude false positive compounds. […] Early Translation Branch (ETB) National Center for Advancing Translational Sciences (NCATS), Rockville, MD National Institute of Health (NIH), Bethesda, Maryland
384 well ZIKV-mCherry & mCherry DAPI counterscreen: We have developed a new orthogonal imaging assay in 384-well plate format, which uses recombinant virus ZIKV-mCherry in Vero cells. Briefly, 30 microL of Vero cells derived from a green monkey cell line, were dispensed by Multidrop Dispenser into a clear solid bottom black 384 well plate (ultracarrier, Perkin Elmer LifeSciences) at a concentration of 5,000 cells per well. The plate was incubated overnight in a CO2 incubator at 37 degrees C. Compounds were delivered as a 126 nL DMSO solution by Kalypsys pintool transfer. Following compound transfer, 10 microL of ZIKV-mCherry was added at an MOI of 1 and incubated in a CO2 incubator for 48-72 hrs at 37 degrees C. After sufficient incubation of infected cells in test plates, 8 microL of 32% PFA was dispensed into assay plates to fix cells and incubated for 20 min at room temperature. Plates were washed 3 times with PBS using BioTek EL406 microplate washer/dispenser. After washing, 30 microL of PBS with 0.01% TX-100 containing Hoechst dye was dispensed into the each well of the plates for nuclear staining. 384-well plates were imaged on an automated, widefield high content imager (INCell 2200, GE Healthcare) using a 10x/0.45 NA lens and standard DAPI (nuclear stain) and mCherry (cy5) excitation and emission filters. The TIFFs were quantitated using the canned Multi Target Analysis protocol (GE Investigator Workstation software v3.7.2). Briefly, nuclei from the DAPI channel were identified using top hat segmentation and a sensitivity setting of 96 and minimum size area of 35 microm2. A recombinant Zika viral infection was monitored in the Cy5 channel (cells) using a 2 microm collar dilation from the nuclear bitmap. mCherry objects with an average nuclear RFU intensity above 450 (3 stdev above mean negative control wells) were considered "mcherry positive" and data was analyzed by percent infection rate.
For orientation: A counterscreen serves to expose hits that act by an unwanted route or on another target.
With `Cc1c(Cl)cccc1NS(=O)(=O)c1ccc(NS(=O)(=O)c2ccc3c(c2)OCCO3)cc1`, the Potency is 31.6 µM (active).
Next, `O=S(=O)(O)c1cc(O)c2c(N=Nc3ccc(Nc4ccccc4)c4c(S(=O)(=O)O)cccc34)cc(S(=O)(=O)O)cc2c1`: “inactive”.
For the compound `Cc1cc(C)cc(C(=O)N(C)[C@H](Cc2ccc(-c3ccccc3)cc2)C(=O)N[C@@H](Cc2c[nH]c3ccccc23)C(=O)O)c1`, the Potency was 8.91 µM (active).
Next, `O=C(O)c1ccc(C2Nc3ccccc3-c3nnc(SCc4ccc(Cl)cc4)nc3O2)cc1` (stereo not given): “inactive”; `COc1ccc(Cl)c(Nc2nc3ccccc3nc2NS(=O)(=O)c2cccc(NC(=O)C(C)(C)N)c2)c1`: 22.4 µM (active).
The value for `CNC(=O)c1cc(Oc2ccc(NC(=O)Nc3ccc(Cl)c(C(F)(F)F)c3)cc2)ccn1` was 4.47 µM (active); that for `CC1CCC(C(=O)N(c2cc(C#CC(C)(C)C)sc2C(=O)O)C2CCC(O)CC2)CC1` (stereo not given) was 25.1 µM (active); that for `COc1cnc(-c2ccc(Cn3c(CC(C)(C)C(=O)O)c(SC(C)(C)C)c4cc(OC[C@@H]5Cc6ccccc6N5C(C)=O)ccc43)cc2)nc1` was 15.8 µM (active).
Next, `CC(C)(Sc1ccc(CCN(CCCCC2CCCCC2)C(=O)NC2CCCCC2)cc1)C(=O)O`: 14.1 µM (active).
Consider `CCN(Cc1cccc(S(=O)(=O)O)c1)c1ccc(C(=C2C=CC(=[N+](CC)Cc3cccc(S(=O)(=O)O)c3)C=C2)c2ccc(O)cc2S(=O)(=O)O)cc1`, for which the Potency entry was “inactive”.
Next, `O=C(Nc1cccc(C(=O)OCc2cc(=O)n3nc(C4CC4)sc3n2)c1)c1cccc(F)c1`: “inactive”; `N#Cc1ccc(N2N=C3c4ccc(C(=O)O)cc4CC[C@@H]3[C@@H]2C2CCCC2)cc1Cl`: 4.47 µM (active).
Next, `COc1cc(-c2ccc(N=Nc3ccc4c(S(=O)(=O)O)cc(S(=O)(=O)O)c(N)c4c3O)c(OC)c2)ccc1N=Nc1ccc2c(S(=O)(=O)O)cc(S(=O)(=O)O)c(N)c2c1O`: “inactive”; `Cc1cccc(C)c1-n1c(SCC(=O)Nc2ccc(C(=O)O)cc2)nnc1-c1cccc([S+](=O)([O-])N2CCCC2)c1`: “inactive”.
The value for `O=c1c(O)c(Br)ccc2c(Br)c(O)c(O)c(O)c12` was “inactive”; that for `O=c1c(O)c(-c2ccc(O)c(O)c2)oc2cc(O)ccc12` was “inactive”.
On to `O=C(Nc1ccccc1)c1ccc2c(O)c(S(=O)(=O)c3ccc(Cl)cc3)c(=O)[nH]c2c1`, for which the Potency result was “inactive”.
The value for `COc1cc(C(=O)NS(=O)(=O)c2ccccc2C)ccc1Cc1cn(C)c2ccc(NC(=O)OC3CCCC3)cc12` was 35.5 µM (active).
As to `CCN(Cc1cccc(S(=O)(=O)O)c1)c1ccc(C(=C2C=CC(=[N+](CC)Cc3cccc(S(=O)(=O)O)c3)C=C2)c2ccccc2S(=O)(=O)[O-])cc1`, the Potency entry is “inactive”.
Next, `Nc1ncnc2c1ncn2[C@@H]1O[C@H](CSCC[C@H](N)C(=O)O)[C@@H](O)[C@H]1O`: “inactive”; `CC(C)c1cc(C(C)C)c(CC(=O)NS(=O)(=O)Oc2c(C(C)C)cccc2C(C)C)c(C(C)C)c1`: 10 µM (active); `CC(=O)Oc1cc2c(c(C)c1OC(C)=O)CC=C1[C@@]2(C)CC[C@@]2(C)[C@H]3C[C@](C)(C(=O)O)CC[C@]3(C)CC[C@]12C`: 2.82 µM (active).
As for `O=C(O)CSc1nc2ccc(NC(=O)COc3ccc(Cl)cc3)cc2s1`, the Potency entry was “inactive”.
The value for `COc1ccc(-c2cc(=O)c3c(O)cc(O)c(-c4cc(-c5cc(=O)c6c(O)cc(O)cc6o5)ccc4OC)c3o2)cc1` was 12.6 µM (active); that for `CN(Cc1ccc(C(=O)O)cc1)c1ccc(OCc2c(-c3c(Cl)cccc3Cl)noc2C2CC2)nc1C(F)(F)F` was 15.8 µM (active); that for `O=C(O)c1c(Sc2ccccc2)c2cc(Cl)ccc2n1Cc1ccc(Cl)cc1` was 12.6 µM (active).
The value for `Nc1ncnc2c([C@@H]3N[C@H](CO)[C@@H](O)[C@H]3O)c[nH]c12` was “inactive”.
The value for `Cc1cc(C(C#N)c2ccc(Cl)cc2)c(Cl)cc1NC(=O)c1cc(I)cc(I)c1O` (stereo not given) was 8.91 µM (active); that for `CC(=O)N1c2ccc(-c3ccc(C(=O)O)cc3)cc2C(Nc2ccc(Cl)cc2)CC1C` (stereo not given) was 1 µM (active).
For the compound `COc1ccc(Br)cc1S(=O)(=O)NC(=O)/C=C/c1ccccc1Cc1ccc2ccccc2c1`, the Potency is 31.6 µM (active).
The value for `O=C(O)c1c(Br)c(Br)c(Br)c(Br)c1C1c2ccc(O)cc2Oc2cc(O)ccc21` was 20 µM (active); that for `CC(=O)Nc1ccc(S(=O)(=O)O)c2cc(S(=O)(=O)O)c(N=Nc3ccc(N=Nc4ccc(S(=O)(=O)O)cc4)c4ccc(S(=O)(=O)O)cc34)c(O)c12` was “inactive”.
Next, `COc1cc(/C=C(\C#N)C(=O)Nc2nnc(C(F)(F)F)s2)ccc1OCc1ccc(C(F)(F)F)cc1C(F)(F)F`: 7.08 µM (active); `O=c1oc2ccccc2cc1-c1nnc(Nc2ccc(Cl)cc2Cl)s1`: “inactive”; `CC1CCN(C(c2ccc(F)cc2)c2ccc(C(C)C(=O)O)cc2-c2ccc(C(F)(F)F)cc2)CC1` (stereo not given): 8.91 µM (active).
Next, `Nc1c(S(=O)(=O)O)cc(Nc2ccc(Nc3nc(Cl)nc(Nc4ccc(S(=O)(=O)O)cc4)n3)c(S(=O)(=O)O)c2)c2c1C(=O)c1ccccc1C2=O`: “inactive”; `O=C(O)c1ccccc1Nc1cccc(OCc2ccc3ccccc3n2)c1`: 31.6 µM (active).
Consider `CO[C@H]1C[C@@H](O[C@@H]2/C(C)=C/C[C@@H]3C[C@@H](C[C@]4(CC[C@H](C)[C@@H](C5CCCCC5)O4)O3)OC(=O)[C@@H]3C=C(C)/C(=N/O)[C@H]4OC/C(=C\C=C\[C@@H]2C)[C@]43O)O[C@@H](C)[C@H]1O`, for which the Potency is 11.2 µM (active).
The value for `Oc1c(Cl)cc(Cl)cc1Sc1cc(Cl)cc(Cl)c1O` was “inactive”; that for `O=C(O)c1ccc(NC(=O)c2cn(-c3ccccc3)nc2-c2ccc(Br)cc2)cc1` was 35.5 µM (active).
